# Experimental data from PubChem BioAssay (NCATS).
# Records with an inconclusive call do not appear. A call without a number means that no potency is given here. Active and inactive are the calls of the source. Calls come from the whole dose curve; as a rule, active = well fitted inhibition curve with a large enough effect; inconclusive = small, poorly fitted or top-dose-only effect; inactive = no such curve, though single readings can be large or run the other way.
# Assay: Primary qHTS for small molecule stabilizers of the endoplasmic reticulum resident proteome: Secreted ER Calcium Modulated Protein (SERCaMP) assay (AID 1508630)
# Details: SH-SY5Y GLuc-SERCaMP (Gaussia luciferase released on ER calcium loss) secretion, thapsigargin, luminescence; series mostly up to 38.4 µM
# Procedure, shortened: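 The SH-SY5Y reporter protocol was run at 3 concentrations up to 38.3 uM (primary) or 11 concentrations (follow-up): 16 h compound, 100 nM thapsigargin for 4 h, then extracellular luciferase luminescence.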
row,SMILES,Potency
1,CO/N=C(\C(=O)N[C@@H]1C(=O)N2C(C(=O)O)=C(CSc3nc(=O)c(O)nn3C)CSC12)c1csc(N)n1 (some centres not stated),inactive
2,CCCN(CCc1ccccc1)C1CCc2c(O)cccc2C1 (configuration not stated),inactive
3,CN1CC(O)C(O)C(O)C1CO (configuration not stated),inactive
4,CCCCCCC(=O)OC1CC(C)(C)NC(C)(C)C1,inactive
5,O=C(O)c1ccccc1Nc1ccccc1,inactive
6,O=C(O)C1=CCCN(CCON=C(c2ccccc2)c2ccccc2)C1,inactive
7,CN[C@H](CC(=O)O)C(=O)O,inactive
8,C[C@H](O)C(=O)C1=Nc2c(nc(N)[nH]c2=O)NC1,inactive
9,Nc1ccc(CCNc2ncnc3c2ncn3C2OC(CO)C(O)C2O)cc1 (configuration not stated),inactive
10,Nc1nc2ccc(Cl)cc2c2nc(-c3ccco3)nn12,inactive
11,CC(C)(C)c1cc(/C=C(\C#N)C(N)=S)cc(C(C)(C)C)c1O,inactive
12,NCC(O)c1ccc(O)c(O)c1 (configuration not stated),inactive
13,Nc1ccc(-c2nc3ccc(-c4nc5ccc(N)cc5[nH]4)cc3[nH]2)cc1,inactive
14,CCCCCCCCCCCCCCCCCCOC[C@H](COP(=O)([O-])OCC[N+](C)(C)C)OC,inactive
15,Cc1cc(Cn2cnc3c2C[C@@H](C(=O)O)N(C(=O)C(c2ccccc2)c2ccccc2)C3)ccc1N,inactive
16,N#CC(=C(\N)Sc1ccccc1N)/C(C#N)=C(/N)Sc1ccccc1N,inactive
17,N[C@@H](CCC(=O)N[C@H](CSN=O)C(=O)NCC(=O)O)C(=O)O,inactive
18,O=C(O)c1cccnc1C(=O)O,inactive
19,O=[N+]([O-])c1cccc2c(Br)[nH]nc12,inactive

row,SMILES,Potency
1,NCCNS(=O)(=O)c1cccc2c(Cl)cccc12,inactive
2,CCCCCCC/C=C\CCCCCCCCC(=O)O,inactive
3,CCCCCCCCCCCCCCSCC(=O)O,inactive
4,O=c1cc(-c2ccccc2F)[nH]c2cc3c(cc12)OCO3,inactive
5,CN1CCC2(CCN3CCc4c(oc5ccccc45)C3C2)N(C)C1=O (configuration not stated),inactive
6,NC(N)=NC(N)=Nc1cccc(Cl)c1,inactive
7,N#Cc1cc2nc(O)c(O)nc2cc1[N+](=O)[O-],inactive
8,Cc1cc2c(cc1Cl)N(C(=O)Nc1ccnc3ccccc13)CC2,inactive
9,CCCCCCCCCCC/C=C\C(C)(C)/C=C\CCCC(=O)O,inactive
10,O=c1onc2cnc3ccccc3n12,inactive
11,NC(=O)c1cc[n+](CC2=C(C(=O)O)N3C(=O)[C@@H](NC(=O)[C@@H](c4ccccc4)S(=O)(=O)[O-])[C@H]3SC2)cc1,inactive
12,O=c1ccc2c(OCCCCc3ccccc3)c3ccoc3cc2o1,inactive
13,Cc1nc(N=Nc2cc(S(=O)(=O)O)c3cc([N+](=O)[O-])cc(S(=O)(=O)O)c3c2)c(COP(=O)(O)O)c(C=O)c1O,inactive
14,CC(N)(C(=O)O)c1ccc(C(=O)O)cc1 (configuration not stated),inactive
15,O=C(O)/C(=C/c1c(C(=O)O)[nH]c2cc(Cl)cc(Cl)c12)c1ccccc1,inactive
16,CCCCCC[C@@H]([C@@H](C)O)n1cnc2c(N)ncnc21,inactive
17,CCC1(O)CC2CN(CCc3c([nH]c4ccccc34)[C@@](C(=O)OC)(c3cc4c(cc3OC)N(C)C3[C@]45CCN4CC=C[C@@](CC)([C@@H](OC(C)=O)[C@]3(O)C(=O)OC)[C@H]45)C2)C1 (some centres not stated),inactive
18,C/C(=C\c1ccc(C(=O)O)cc1)c1ccc2c(c1)C(C)(C)CCC2(C)C,inactive
